Experimental data published in PubChem BioAssay (Tox21).
Where “and” joins values, the source holds several entries; their conditions need not be identical. Identical values can stand only once. Results filed as inconclusive are left out. A call without a number means that no potency is given here. Where a structure was tested more than once in an assay, its records may differ in their call. Calls of active or inactive are those of the source. Unless noted, calls come from the whole dose curve.

Columns and labels:
[1] = Nuclear factor erythroid 2-related factor 2/antioxidant responsive element (Nrf2/ARE) small molecule agonists: qHTS cell viability counter screen in human keratinocytes (AID 1919968; active = well fitted curve in the direction sought with a large enough effect in the repeat runs; an effect the other way counts as inactive or inconclusive; note: nearly all actives have a fitted effect of over 55% in size; note: potency is the fitted concentration of half-maximal effect)
In short: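 HaCaT ARE reporter line, 1,500 cells/well; 5 h settle, 37 C/5% CO2; cpd in DMSO pinned; 23 h exposure; CellTiter-Fluor, 1 h; fluorescence.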

[2] = Nuclear factor erythroid 2-related factor 2/antioxidant responsive element (Nrf2/ARE) small molecule agonists: luciferase reporter gene qHTS assay in human keratinocytes (AID 1919969); note: nearly all actives have a fitted effect of over 35% in size; note: potency is the fitted concentration of half-maximal effect
[3] = target: Gonadotropin-releasing hormone receptor (Homo sapiens) (UniProt P30968); experiment: Human gonadotropin-releasing hormone receptor (GnRHR) small molecule agonists, calcium flux assay in GnRHR-HEK293 cells (AID 1920063); note: nearly all actives have a fitted effect of over 35% in size; note: potency is the fitted concentration of half-maximal effect
In short: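 GnRHR-HEK293, 1500 cells/well, 18 h 37 C/5% CO2; Ca dye 1 h 37 C; cpd pinned (DMSO), agonist mode; kinetic FL 480/540, 3 min, 1 s reads; 15 conc, n=3.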

[4] = target: KiSS-1 receptor (Homo sapiens) (UniProt Q969F8); experiment: Human kisspeptin (KISS1R) small molecule agonists, calcium flux assay in KISS1R-HEK293 cells (AID 1920064; active = well fitted curve in the direction sought with a large enough effect in the repeat runs; an effect the other way counts as inactive or inconclusive)
In short: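 Stable human KISS1R HEK293 line; 18 h plating, 37 C/5% CO2; calcium dye 1 h 37 C; compound pin transfer; kinetic fluorescence Ex/Em 480/540, 3 min.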

[5] = G protein-coupled receptor (GPCR) small molecule agonists, calcium flux assay: HEK293 wild type cell line counter screen (AID 1920065)
In short: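 Kinetic fluorescence at Ex/Em 480/540, recorded every second over 3 min, served as the read-out after compound addition. Each compound was tested at 15 concentrations in triplicate on cells pre-loaded with calcium dye for 1 h.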

[6] = p53 small molecule agonists, cell-based qHTS assay with human liver microsomes (AID 1963577);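 note: p53 response element beta-lactamase reporter cells with liver microsomes plus NADPH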
In short: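 HLM-supplemented p53RE-bla reporter assay: 16 h compound exposure at 37 C, microsomes and NADPH each 0.5 mg/mL final, read by fluorescence intensity.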

[7] = p53 small molecule agonists, cell-based qHTS assay with rat liver microsomes (AID 1963578)
In short: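 Quantitative HTS of the Tox21 10K library: p53RE-bla cells, rat liver microsomes plus NADPH at 0.5 mg/mL final each, 16 h at 37 C, beta-lactamase fluorescence detection.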

[8] = p53 small molecule agonists, cell-based qHTS assay with human liver microsomes: qHTS cell viability counter screen (AID 1963579); note: nearly all actives have a fitted effect of over 45% in size; note: potency is the fitted concentration of half-maximal effect
In short: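 Viability of p53RE-bla cells is measured as CellTiter-Glo luminescence following a 16 h, 37 C incubation with compound, liver microsomes from human donors and NADPH.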

[9] = p53 small molecule agonists, cell-based qHTS assay with rat liver microsomes: qHTS cell viability counter screen (AID 1963580); note: nearly all actives have a fitted effect of over 45% in size; note: potency is the fitted concentration of half-maximal effect
In short: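 p53RE-bla HCT-116 cells (4,000/well) rested 5 h at 37 C, then given Tox21 compounds in DMSO with rat liver microsomes (0.5 mg/mL final) plus NADPH (0.5 mg/mL final) for 16 h at 37 C. Viability read by CellTiter-Glo luminescence after 30 min at room temperature.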

[10] = p53 small molecule agonists, cell-based qHTS assay (AID 1963582; active = well fitted activation curve with a large enough effect in the signal ratio in the repeat runs, not every such curve was filed as active; the % refers to the signal ratio)
In short: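 Reporter line: p53RE-bla. Pre-incubation 5 h, 37 C, 5% CO2; compound (DMSO, pin tool) 16 h, 37 C; B/G FRET substrate 2 h RT; fluorescence intensity read.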

[11] = target: 5-hydroxytryptamine receptor 2A (Homo sapiens) (UniProt P28223); experiment: 5-hydroxytryptamine receptor 2A (HTR2A) small molecule antagonists, cell-based qHTS assay (AID 1963586); note: nearly all actives have a fitted effect of over 45% in size
In short: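 Antagonist-mode intracellular calcium assay: DOI (4 nM) added after 5 min compound pre-incubation at room temperature to dye-loaded HTR2A-CHO cells. Fluorescence followed for 3 min, sampled every second.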

[12] = target: Muscarinic acetylcholine receptor M1 (Homo sapiens) (UniProt P11229); experiment: Cholinergic receptor muscarinic 1 (CHRM1) small molecule agonists, cell-based qHTS assay (AID 1963589); note: nearly all actives have a fitted effect of over 35% in size; note: potency is the fitted concentration of half-maximal effect
In short: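 Human M1 in stable CHO line; 18 h plating, 1 h dye load 37 C; cpd added (agonist mode); Ca2+ fluorescence kinetic read, 1 s intervals; 15 conc, 3 runs.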

[13] = cAMP Responsive Elements (CRE) small molecule agonists, cell-based qHTS assay (AID 1963590)
In short: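 HEK 293T CRE-bla, 2,000 cells/well, 18 h preincubation 37 C/5% CO2; cpds (DMSO) pinned, 3 h; LiveBLAzer B/G FRET substrate, 2 h RT.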

[14] = cAMP Responsive Elements (CRE) small molecule antagonists, cell-based qHTS assay (AID 1963591; active = well fitted inhibition curve with a large enough effect in the signal ratio in the repeat runs, not every such curve was filed as active; the % refers to the signal ratio)
In short: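 Beta-lactamase reporter read by FRET substrate (LiveBLAzer B/G) after 2 h at room temperature. CRE-bla HEK293T cells had received compound plus 0.25 uM (final) NKH477 for 3 h at 37 °C.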

[15] = target: Beta-2 adrenergic receptor (Homo sapiens) (UniProt P07550); experiment: Adrenergic beta2 receptor (ADRB2) small molecule antagonists, cell-based qHTS assay (AID 1963592); note: series mostly up to about 92 µM; nearly all actives have a fitted effect of over 50% in size
In short: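 Cells (CHO, stable ADRB2 overexpression) incubated 18-20hr at 37C; compounds added from DMSO; agonist mix (1nM isoproterenol, 100uM IBMX, 25uM Ro-20-1724) added; 0.5hr RT; d2-cAMP and anti-cAMP-cryptate added; 1hr RT; 665/615 nm read.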

[16] = target: D(2) dopamine receptor (Homo sapiens) (UniProt P14416); experiment: Dopamine D2 receptor (DRD2) small molecule agonists, cell-based qHTS assay (AID 1963594); note: nearly all actives have a fitted effect of over 35% in size
In short: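 HEK293 cells stably expressing DRD2 were cultured 24 h at 37 C, then given Ro20-1724 (0.1 mM final) and compounds for 10 min at room temperature. NKH477 (200nM) was then added for 30 min. cAMP was read by HTRF.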

[17] = target: D(2) dopamine receptor (Homo sapiens) (UniProt P14416); experiment: Dopamine D2 receptor (DRD2) small molecule antagonists, cell-based qHTS assay (AID 1963595; active = well fitted inhibition curve with a large enough effect in the signal ratio in the repeat runs, with a control signal flat; the % refers to the signal ratio; note: potency is the fitted concentration of half-maximal effect)
In short: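 HEK293 cells stably expressing DRD2 were preincubated with 0.1 mM Ro20-1724, then with compound for 10 min at room temperature. Cells were stimulated with 200 nM NKH477 plus 12 nM quinpirole for 30 min, and cAMP was read by HTRF.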

[18] = target: 5-hydroxytryptamine receptor 2A (Homo sapiens) (UniProt P28223); experiment: 5-hydroxytryptamine receptor 2A (HTR2A) small molecule agonists, cell-based qHTS assay (AID 1963587); note: nearly all actives have a fitted effect of over 30% in size; note: potency is the fitted concentration of half-maximal effect
In short: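 HTR2A-CHO cells, plated 18 h at 37 C/5% CO2, dye-loaded 1 h at 37 C; compounds in DMSO added by pin tool (agonist mode). Intracellular calcium flux read as kinetic fluorescence on FDSS over 2 min at 1 s intervals.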

[19] = target: Muscarinic acetylcholine receptor M1 (Homo sapiens) (UniProt P11229); experiment: Cholinergic receptor muscarinic 1 (CHRM1) small molecule antagonists, cell-based qHTS assay (AID 1963588); note: nearly all actives have a fitted effect of over 40% in size
In short: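 CHRM1-CHO calcium-flux assay, antagonist mode. Cells were seeded 18 h, dye-loaded 1 h at 37 C and given compound for 5 min at RT, then acetylcholine was added at 50nM. FDSS fluorescence was read 3 min; 15 concentrations, three runs.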

[20] = p53 small molecule agonists, cell-based qHTS assay: qHTS cell viability counter screen (AID 1963581); note: nearly all actives have a fitted effect of over 45% in size; note: potency is the fitted concentration of half-maximal effect
In short: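 HCT-116 p53RE-bla cells, 4,000/well, plated 5 h before compound pin transfer; 16 h at 37 C; bla substrate 2 h RT; then CellTiter-Glo, 30 min RT, luminescence.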

Chain of Gonadotropin-releasing hormone receptor (Homo sapiens) (P30968 whole entry, looked up): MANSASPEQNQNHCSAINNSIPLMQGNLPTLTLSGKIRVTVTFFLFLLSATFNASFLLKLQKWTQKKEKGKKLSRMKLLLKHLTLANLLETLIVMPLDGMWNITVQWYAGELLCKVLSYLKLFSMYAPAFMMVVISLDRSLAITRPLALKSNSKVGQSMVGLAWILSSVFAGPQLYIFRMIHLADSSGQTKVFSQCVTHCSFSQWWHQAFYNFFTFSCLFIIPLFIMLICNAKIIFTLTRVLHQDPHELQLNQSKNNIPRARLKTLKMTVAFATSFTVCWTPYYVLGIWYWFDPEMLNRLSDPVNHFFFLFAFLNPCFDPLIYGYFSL
Chain of D(2) dopamine receptor (Homo sapiens) (P14416 whole entry, looked up): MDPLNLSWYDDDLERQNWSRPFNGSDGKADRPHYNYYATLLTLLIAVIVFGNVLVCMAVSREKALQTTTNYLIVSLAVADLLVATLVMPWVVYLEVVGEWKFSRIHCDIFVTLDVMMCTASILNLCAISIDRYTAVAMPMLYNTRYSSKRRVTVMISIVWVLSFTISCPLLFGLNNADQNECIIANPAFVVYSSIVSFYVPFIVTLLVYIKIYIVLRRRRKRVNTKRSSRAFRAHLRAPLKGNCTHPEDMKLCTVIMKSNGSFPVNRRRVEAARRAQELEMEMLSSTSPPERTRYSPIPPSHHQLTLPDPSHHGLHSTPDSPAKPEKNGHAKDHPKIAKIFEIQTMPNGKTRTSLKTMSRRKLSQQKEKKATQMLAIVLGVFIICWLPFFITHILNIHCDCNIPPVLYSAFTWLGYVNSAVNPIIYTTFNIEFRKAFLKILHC
Chain of Muscarinic acetylcholine receptor M1 (Homo sapiens) (P11229 whole entry, looked up): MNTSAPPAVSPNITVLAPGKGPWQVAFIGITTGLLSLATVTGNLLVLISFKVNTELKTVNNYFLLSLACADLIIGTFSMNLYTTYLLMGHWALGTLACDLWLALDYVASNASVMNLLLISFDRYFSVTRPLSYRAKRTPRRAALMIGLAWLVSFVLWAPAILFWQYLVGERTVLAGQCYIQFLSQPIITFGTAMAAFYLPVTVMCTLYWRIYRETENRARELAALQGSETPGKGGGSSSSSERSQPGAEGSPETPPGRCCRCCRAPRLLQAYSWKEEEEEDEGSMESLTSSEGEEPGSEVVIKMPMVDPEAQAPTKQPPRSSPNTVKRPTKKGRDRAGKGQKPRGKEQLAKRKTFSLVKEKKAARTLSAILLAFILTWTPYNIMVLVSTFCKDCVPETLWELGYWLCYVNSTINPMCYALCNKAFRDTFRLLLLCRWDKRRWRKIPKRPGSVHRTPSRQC
Chain of 5-hydroxytryptamine receptor 2A (Homo sapiens) (P28223 whole entry, looked up): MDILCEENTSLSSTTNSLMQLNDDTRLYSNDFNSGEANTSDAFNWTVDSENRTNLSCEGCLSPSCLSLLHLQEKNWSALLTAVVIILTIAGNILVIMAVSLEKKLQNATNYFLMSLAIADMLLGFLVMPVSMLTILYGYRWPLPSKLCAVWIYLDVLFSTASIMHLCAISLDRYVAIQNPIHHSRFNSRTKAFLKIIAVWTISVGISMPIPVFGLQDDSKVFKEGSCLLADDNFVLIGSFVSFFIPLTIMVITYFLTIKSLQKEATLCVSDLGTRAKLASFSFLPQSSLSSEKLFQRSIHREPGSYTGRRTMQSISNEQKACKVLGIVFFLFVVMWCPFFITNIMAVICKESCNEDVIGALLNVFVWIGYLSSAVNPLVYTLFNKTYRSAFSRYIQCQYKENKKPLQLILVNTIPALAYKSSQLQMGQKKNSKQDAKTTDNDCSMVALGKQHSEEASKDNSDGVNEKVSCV
Chain of KiSS-1 receptor (Homo sapiens) (Q969F8 whole entry, looked up): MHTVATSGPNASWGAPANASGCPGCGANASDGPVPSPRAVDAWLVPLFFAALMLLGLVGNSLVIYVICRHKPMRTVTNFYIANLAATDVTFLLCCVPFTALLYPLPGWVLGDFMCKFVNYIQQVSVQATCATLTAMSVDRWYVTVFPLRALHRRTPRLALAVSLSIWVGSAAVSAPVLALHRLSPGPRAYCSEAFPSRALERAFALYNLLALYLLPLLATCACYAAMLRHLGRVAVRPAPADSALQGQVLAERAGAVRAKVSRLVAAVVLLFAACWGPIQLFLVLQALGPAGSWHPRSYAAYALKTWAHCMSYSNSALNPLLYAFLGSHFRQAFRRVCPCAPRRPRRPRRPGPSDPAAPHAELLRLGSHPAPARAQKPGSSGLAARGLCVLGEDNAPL
Chain of Beta-2 adrenergic receptor (Homo sapiens) (P07550 whole entry, looked up): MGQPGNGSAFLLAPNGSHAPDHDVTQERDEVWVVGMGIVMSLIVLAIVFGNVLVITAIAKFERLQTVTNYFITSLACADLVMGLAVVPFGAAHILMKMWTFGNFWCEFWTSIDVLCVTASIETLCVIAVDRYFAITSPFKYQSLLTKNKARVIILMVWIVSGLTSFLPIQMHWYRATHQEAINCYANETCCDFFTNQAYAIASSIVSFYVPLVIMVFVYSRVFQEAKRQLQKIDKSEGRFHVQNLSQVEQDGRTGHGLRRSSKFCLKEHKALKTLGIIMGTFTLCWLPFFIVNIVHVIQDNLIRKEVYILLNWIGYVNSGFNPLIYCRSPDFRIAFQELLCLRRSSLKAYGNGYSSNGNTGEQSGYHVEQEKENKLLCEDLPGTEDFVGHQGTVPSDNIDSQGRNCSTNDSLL

## c1ccc2c(c1)Oc1ccccc1O2
[1]
  Potency: inactive
[2]
  Potency: inactive
[3]
  Potency: inactive
[4]
  Potency: inactive
[5]
  Potency: inactive
[6]
  Potency: inactive
[7]
  Potency: inactive
[8]
  Potency: inactive
[9]
  Potency: inactive
[10]
  Potency: inactive
[11]
  Potency: inactive
[12]
  Potency: inactive
[13]
  Potency: inactive
[14]
  Potency: inactive
[15]
  Potency: inactive
[16]
  Potency: inactive
[17]
  Potency: inactive

## NC1(c2ccccc2)CCCCC1
[1]
  Potency: inactive
[2]
  Potency: inactive
[3]
  Potency: inactive
[4]
  Potency: inactive
[5]
  Potency: inactive
[6]
  Potency: inactive
[7]
  Potency: inactive
[8]
  Potency: inactive
[9]
  Potency: inactive
[10]
  Potency: inactive
[11]
  Potency: inactive
[18]
  Potency: inactive
[19]
  Potency: inactive
[12]
  Potency: inactive
[13]
  Potency: inactive
[14]
  Potency: inactive
[15]
  Potency: inactive
[16]
  Potency: inactive

## N[C@@H](Cc1ccc(N(CCCl)CCCl)cc1)C(=O)O
[1]
  Potency: inactive
[2]
  Potency: inactive
[3]
  Potency: inactive
[4]
  Potency: inactive
[5]
  Potency: inactive
[6]
  Potency: inactive
[7]
  Potency: inactive
[8]
  Potency: inactive
[9]
  Potency: inactive
[20]
  Potency: inactive
[13]
  Potency: inactive
[14]
  Potency: inactive
[15]
  Potency: inactive
[16]
  Potency: inactive
[17]
  Potency: inactive

## C=Cc1cccc(CCl)c1
[1]
  Potency: inactive
[2]
  Potency: inactive
[3]
  Potency: inactive
[4]
  Potency: inactive
[5]
  Potency: inactive
[6]
  Potency: inactive
[7]
  Potency: inactive
[8]
  Potency: inactive
[9]
  Potency: inactive
[10]
  Potency: inactive
[11]
  Potency: inactive
[18]
  Potency: inactive
[19]
  Potency: inactive
[12]
  Potency: inactive
[13]
  Potency: inactive
[14]
  Potency: inactive
[15]
  Potency: inactive
[17]
  Potency: inactive

## CCC(C)c1cc([N+](=O)[O-])cc([N+](=O)[O-])c1O (stereo not given)
[1]
  Potency: inactive and 17.2 µM (active)
[2]
  Potency: inactive
[3]
  Potency: inactive
[4]
  Potency: inactive
[5]
  Potency: inactive
[6]
  Potency: inactive
[7]
  Potency: inactive
[8]
  Potency: inactive
[9]
  Potency: inactive
[10]
  Potency: inactive
[11]
  Potency: inactive
[18]
  Potency: inactive
[19]
  Potency: inactive
[12]
  Potency: inactive
[13]
  Potency: inactive
[14]
  Potency: inactive
[15]
  Potency: inactive
[16]
  Potency: inactive
[17]
  Potency: inactive

## CC(=O)[O][Hg][c]1ccccc1
[1]
  Potency: 1.08 µM (active) and 2.17 µM (active) and 3.35 µM (active)
[2]
  Potency: 864 nM (active) and 2.66 µM (active)
[3]
  Potency: 34.4 µM (active) and 24.5 µM (active)
[4]
  Potency: inactive
[5]
  Potency: inactive
[6]
  Potency: inactive
[7]
  Potency: inactive
[8]
  Potency: 4.04 µM (active) and 5.13 µM (active)
[9]
  Potency: 3.6 µM (active) and 5.76 µM (active) and 11.2 µM (active)
[20]
  Potency: 1.61 µM (active) and 4.08 µM (active) and 5 µM (active)
[18]
  Potency: 21.7 µM (active) and 54.9 µM (active) and inactive
[19]
  Potency: inactive
[12]
  Potency: 43.6 µM (active)
[17]
  Potency: 6.06 µM (active) and 2.73 µM (active) and 5.96 µM (active)

## CC(C)NC(=O)N1CC(=O)N(c2cc(Cl)cc(Cl)c2)C1=O
[1]
  Potency: inactive
[2]
  Potency: inactive
[3]
  Potency: inactive
[4]
  Potency: inactive
[5]
  Potency: inactive
[6]
  Potency: inactive
[7]
  Potency: inactive
[8]
  Potency: inactive
[9]
  Potency: inactive
[10]
  Potency: inactive
[11]
  Potency: inactive
[19]
  Potency: inactive
[12]
  Potency: inactive
[14]
  Potency: inactive
[15]
  Potency: inactive
[16]
  Potency: inactive
[17]
  Potency: inactive

## CC(C)CON=O
[1]
  Potency: inactive
[2]
  Potency: inactive
[3]
  Potency: inactive
[4]
  Potency: inactive
[5]
  Potency: inactive
[6]
  Potency: inactive
[7]
  Potency: inactive
[8]
  activity change, negative = cytotoxicity: -1.64% [at 13.5 µM] (inactive)
[9]
  Potency: inactive
[10]
  Potency: inactive
[18]
  Potency: inactive
[19]
  Potency: inactive
[12]
  Potency: inactive
[14]
  Potency: inactive
[15]
  Potency: inactive
[16]
  Potency: inactive
[17]
  Potency: inactive
